We go through 38 molecules from PubChem BioAssay AID651650 (Sanford-Burnham Center for Chemical Genomics, 2012).

The target of this assay is Neuropilin-1 (Homo sapiens) (UniProt O14786). The experiment in a line: blockers of CendR peptide binding to NRP-1 – biochemical, FP and AlphaScreen panel, dose response (AID 651650). Particulars: NRP-1 b1b2 / RPARPAR peptide binding, FP or AlphaScreen; run 1, at 100 µM (top of the series).
Chain of Neuropilin-1 (Homo sapiens) (O14786 whole entry, looked up): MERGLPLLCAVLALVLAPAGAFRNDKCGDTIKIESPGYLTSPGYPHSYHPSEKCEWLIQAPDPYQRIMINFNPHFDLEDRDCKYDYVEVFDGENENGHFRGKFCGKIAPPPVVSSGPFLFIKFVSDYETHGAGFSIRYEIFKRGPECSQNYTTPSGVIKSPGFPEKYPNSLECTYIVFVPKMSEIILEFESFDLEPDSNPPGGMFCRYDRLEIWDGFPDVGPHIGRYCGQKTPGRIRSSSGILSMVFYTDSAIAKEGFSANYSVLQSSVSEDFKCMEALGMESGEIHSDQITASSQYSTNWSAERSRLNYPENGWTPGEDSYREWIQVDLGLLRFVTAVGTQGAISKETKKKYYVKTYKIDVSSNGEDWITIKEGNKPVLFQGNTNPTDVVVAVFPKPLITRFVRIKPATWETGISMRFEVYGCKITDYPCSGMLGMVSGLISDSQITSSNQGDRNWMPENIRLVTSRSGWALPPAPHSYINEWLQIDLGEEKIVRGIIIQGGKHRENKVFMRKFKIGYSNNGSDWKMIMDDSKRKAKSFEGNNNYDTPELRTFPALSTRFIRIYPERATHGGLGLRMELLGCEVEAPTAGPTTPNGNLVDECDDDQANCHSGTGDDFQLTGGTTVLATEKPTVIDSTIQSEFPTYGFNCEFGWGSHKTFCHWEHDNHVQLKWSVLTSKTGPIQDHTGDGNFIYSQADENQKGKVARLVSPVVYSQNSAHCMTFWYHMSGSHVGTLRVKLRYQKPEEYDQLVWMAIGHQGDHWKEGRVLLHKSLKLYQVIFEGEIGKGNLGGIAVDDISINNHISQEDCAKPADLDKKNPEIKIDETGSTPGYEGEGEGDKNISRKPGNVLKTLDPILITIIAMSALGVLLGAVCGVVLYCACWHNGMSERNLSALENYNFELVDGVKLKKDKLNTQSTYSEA
With `COc1ccc(N(CC(=O)NCc2ccco2)C(=O)CCC(=O)Nc2ccccn2)cc1`, the inhibition was -5.26%.

For the molecule `CCc1ccc(NS(=O)(=O)c2c(C(=O)N3CCCCCC3)c(C)n(C)c2C)cc1`, the inhibition is 31.1%.

Regarding `CCN(CC)C(=O)CSc1nnc(-c2c[nH]c3ccccc23)o1`, the inhibition was found to be 46.9%.

Take `CC(=O)Nc1cccc(-c2csc(NCc3ccccc3)n2)c1`: the inhibition was 26.4%.

Regarding `Cc1cc(C)cc(N(CCC(=O)O)S(=O)(=O)c2ccc3ccccc3c2)c1`, the inhibition was found to be 38.7%.

For `CCC1=C(OC(=O)N(CC)CC)N2C(=O)OC(=NCC3CC3)[C@]2(Cc2ccccc2)[C@H]2C1=CC[C@H]1C(=O)N(C)C(=O)[C@H]12`, the inhibition was -6.33%.

`CC(C(=O)N1CCN(c2ccc(Cl)cc2)CC1)c1ncc(C(F)(F)F)cc1Cl` (stereo not drawn): the inhibition is -2.5%.

Turning to `OCCCc1n[nH]c(=S)n1-c1ccccc1`, the inhibition turned out to be 31.2%.

With `CC(CN1CCOCC1)OC(=O)c1ccc2c(c1)OCCO2` (stereo not drawn), the inhibition came to 19.2%.

`Cc1ccc(NC(=S)Nc2cccc3ccccc23)cc1`: the inhibition was 13.4%.

Regarding `CC(C)C(N)c1csc(NC(=O)Nc2cccc(C(F)(F)F)c2)n1` (stereo not drawn), the inhibition is 28.7%.

As for `CC(C)Cc1ccc(C(C)C(=O)Nc2ccc(O)cc2)cc1` (stereo not drawn), the inhibition was determined as 34.6%.

For the molecule `Cc1ccc(C(=O)Nc2nnc([C@H]3C[C@H](O)[C@@H](CO)O3)s2)cc1`, the inhibition stood at 25.4%.

Consider `FC(F)(F)c1cc(C(F)(F)F)c2ccc(Oc3ccccc3)nc2n1`, for which the inhibition turned out to be 22.5%.

Regarding `C/C(=N\NC(=O)c1cc(O)ccc1O)c1cccc(NC(=O)c2cccc(Cl)c2)c1`, the inhibition came out at 27.7%.

Regarding `O=C(CSc1nnc(Cc2ccccc2)n1Cc1ccccc1)NCc1ccco1`, the inhibition is 8.68%.

Consider `Cc1nnc(NC(=O)c2ccccc2C(=O)O)s1`, for which the inhibition worked out at 99.7%.

`Cc1ccc(NC(=O)c2ccc3c(c2)OCCO3)cc1S(=O)(=O)Nc1cccc(Cl)c1`: the inhibition was 4.91%.

Turning to `OCCNc1ncnc2ccc(Br)cc12`, the inhibition came out at 66.8%.

For the molecule `CCCN(C(=O)Cn1c(C(F)(F)F)nc2ccccc21)C1CCS(=O)(=O)C1` (stereo not drawn), the inhibition came out at 60.7%.

`COc1ccc(NC(=O)CN(C)CC(=O)Nc2cccc(F)c2)cc1Cl`: the inhibition was 71.1%.

For `O=C1CCC/C=C\C[C@@H](CC(=O)N(CCO)Cc2ccccc2)C(=O)N2CCC[C@H]2CO1`, the inhibition is -2.11%.

As for `COc1ccc(N=C2C(=Nc3ccc(OC)cc3)N(c3ccc(N(C)C)cc3)C(=S)N2c2ccc(OC)cc2)cc1`, the inhibition turned out to be 50.6%.

Consider `Oc1ccccc1-c1ccn[nH]1`, for which the inhibition was determined as 32%.

Take `C=CCn1c(SCC(=O)Nc2ncc(Cc3ccc(Br)cc3)s2)nnc1-c1ccncc1`: the inhibition stood at 42%.

Take `O=C(COC(=O)C1CC(=O)N(Cc2ccccc2)C1)Nc1ccccc1F` (stereo not drawn): the inhibition was found to be 56.9%.

As to `CCOC(=O)c1ccc2[nH]c(C)c(C)c2c1`, the inhibition was -0.673%.

Consider `Cc1cc(C)n(-c2nnc3n2N=C(c2c[nH]c4ccccc24)CS3)n1`, for which the inhibition is 2.19%.

With `Cn1c(=O)c2[nH]c(COc3ccccc3)nc2n(C)c1=O`, the inhibition is 16.6%.

Regarding `Cc1ccc(S(=O)(=O)NCC(=O)N(c2ccccc2)C(C(=O)NCc2ccccc2)c2ccco2)cc1` (stereo not drawn), the inhibition is -4.65%.

For the molecule `CCOC(=O)Cn1c(=O)n(Cc2ccco2)c(=O)c2ccc(C(=O)NC3CCCC3)cc21`, the inhibition turned out to be 61%.

For the molecule `O=C(O)c1cccc(N2C(=O)c3cc([N+](=O)[O-])cc4cc([N+](=O)[O-])cc(c34)C2=O)c1`, the inhibition amounted to 32.7%.

As for `NC(=O)C1CCN(c2nc(-c3ccc4occc(=O)c4c3)cs2)CC1`, the inhibition amounted to 53.3%.

Consider `Cc1ccccc1NC(=S)NC(=O)COc1ccccc1C`, for which the inhibition worked out at 98.2%.

For the molecule `Cc1ccc(CN(CC(=O)NC2CCCCC2)C(=O)c2csnn2)cc1`, the inhibition came to 30.2%.

Regarding `COC(=O)CCCC1=CC2=CC(=O)C(C)(OC(=O)c3cccs3)C(=O)C2=CN1CCCOC(C)C` (stereo not drawn), the inhibition came to 93.3%.

As to `COc1ccc(OCC(=O)O/N=C(\N)Cc2ccc(Cl)cc2Cl)cc1`, the inhibition was determined as 61.1%.

Take `CC(Nc1nc(-c2ccc(F)cc2)cs1)c1nc2cc(C(F)(F)F)ccc2n1CCOCCO` (stereo not drawn): the inhibition came to 43.3%.
